Hits are enriched below; roughly 3.7% of the tested compounds scored in any of these assays.
GALC G270D up – enhancers of human galactocerebrosidase G270D mutant activity in cells; 145M-Twi-hGALC-G270D cells (Twitcher mouse brain line with human GALC G270D), HMU-beta-Gal fluorescence, 48 h; Potency, µM (highest dose often 57.5 µM), most hits filed as activators; 0.1% of 45,000 active; AID 1159614; further: nearly all actives have a fitted effect of over 65% in size
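Mutant human GALC (G270D), stably expressed in a Twitcher mouse brain cell line lacking endogenous GALC, is measured in live-treated cells via 6-hexadecanoylamino-4-methylumbelliferyl-β-galactoside hydrolysis (0.1 mM final, pH 5.2) with fluorescent detection.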
HTT-AS act – activates huntingtin-antisense promoter activity; HEK293 HTT-AS promoter firefly luciferase reporter, 24 h; response scale: percent change from vehicle, -100% = no light; Potency, µM (doses to about 57.5 µM), usual class: activators; 0.24% of 48,000 active; further: nearly all actives have a fitted effect of over 55% in size
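Firefly luciferase readout (Dual-Glo, 10 min RT) after 24 h, 37 °C compound exposure (final up to 57.5 uM) of HEK293 reporter cells cultured 24 h beforehand; PTC124 at 50 uM final as control inhibitor; activity scaled vehicle 0%, zero RLU -100%.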
GPR32 ag – agonists of human resolvin D1 receptor DRV1 (GPR32). CHO-K1 GPR32 beta-arrestin PathHunter luminescence, 90 min; zero percent set by DMSO-only wells. 2.5% of 48,000 active. activation, % at 76.9 µM. AID 1346428;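 active means activation of at least 60% and not above a set upper limit, about 1 call in 100 departs from these limits; inconclusive means activation of 40% to 60%, or above that upper limit; inactive means activation under 40%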
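GPR32 activation in stably transfected CHO-K1 cells, detected as beta-arrestin recruitment by enzyme-fragment complementation. Compound exposure: 90 min, 37 °C.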
HTT promoter inh – inhibits huntingtin promoter activity. 0.93% of 48,000 active. HEK293 HTT promoter firefly luciferase reporter, 24 h. AID 1508623. Potency, µM (top dose mostly 57.5 µM), hits mostly inhibitors; further: nearly all actives have a fitted effect of over 50% in size
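HEK293 Fluc reporter, 2,500 cells/well, 24 h pre-culture; cpds up to 57.5 uM final, 24 h 37 degrees C; Dual-Glo, 10 min RT; normalized vehicle = 0%, zero RLU = -100%.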
FH mod – Identification of activators of human fumarate hydratase by quantitative high-throughput screening. Potency, µM (series often up to 79.9 µM), usual class: inhibitors. FH coupled MDH/diaphorase resazurin fluorescence, 15 min. Fumarate hydratase, mitochondrial (Homo sapiens), P07954. 0.22% of 54,000 active; further: the screen sought activators but most active calls are inhibition curves; nearly all actives have a fitted effect of over 45% in size
Target sequence (P07954 whole entry, looked up): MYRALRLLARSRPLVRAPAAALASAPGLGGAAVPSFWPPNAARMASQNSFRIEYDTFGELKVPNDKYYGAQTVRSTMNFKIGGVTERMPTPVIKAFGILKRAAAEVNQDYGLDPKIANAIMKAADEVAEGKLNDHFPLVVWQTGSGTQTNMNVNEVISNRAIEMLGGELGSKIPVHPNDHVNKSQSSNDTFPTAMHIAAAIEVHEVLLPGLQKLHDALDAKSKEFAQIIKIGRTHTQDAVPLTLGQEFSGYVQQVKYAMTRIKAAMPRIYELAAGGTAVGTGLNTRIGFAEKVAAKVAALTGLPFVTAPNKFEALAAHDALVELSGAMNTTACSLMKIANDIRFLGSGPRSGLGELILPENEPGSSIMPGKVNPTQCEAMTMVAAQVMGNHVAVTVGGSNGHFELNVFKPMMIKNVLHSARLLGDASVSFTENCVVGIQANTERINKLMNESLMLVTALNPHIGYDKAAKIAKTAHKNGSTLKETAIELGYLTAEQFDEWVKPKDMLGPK
B2AR arrestin ag – agonists recruiting beta-arrestin to human beta2-adrenergic receptor; 44,000 tested, under 10 active; AID 1347077; Potency, µM (highest dose often 46.1 µM), most hits filed as activators; HTLA Tango cells, beta-arrestin recruitment, luciferase luminescence, 18 h; P07550
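First, Tango cells carrying beta2-AR and beta-arrestin fusions received compound up to 46 microM. After 18 hr at 37 degrees C, luciferase substrate was added for 15 minutes, then luminescence gave %Activity for curve fitting.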
Of the large screens only hits and unclear results are named; the others gave an inactive call. Unless noted, the call rests on the fitted dose curve; in most records, active means well fitted curve in the direction sought with a large enough effect; inconclusive means small, poorly fitted or top-dose-only effect, or another doubt; inactive means no such curve, though single readings can be large; an effect the other way counts as inactive or inconclusive.

O=C(c1ccc2c(c1)CCN2S(=O)(=O)c1ccccc1)N1CCN(c2cccc(Cl)c2)CC1	HTT promoter inh inconclusive
COc1ccc2oc(=O)c(C(=O)Nc3cccc(C(=O)O)c3)cc2c1	HTT-AS act inconclusive, HTT promoter inh 3.98µM
O=C1NC(=O)/C(=C/c2ccc3nccc(-c4ccncc4)c3c2)S1	FH mod 31.6µM (no result: GALC G270D up, HTT-AS act, GPR32 ag, HTT promoter inh, B2AR arrestin ag)
COc1cccc(C(=O)NC(c2ccc(Cl)cc2)c2cc(Cl)c3cccnc3c2O)c1 (stereo unspecified)	HTT promoter inh inconclusive
Cc1nc2nc(-c3ccc(Cl)cc3Cl)nn2c(C)c1CCC(=O)Nc1ccc(F)cc1	HTT promoter inh 7.94µM
Cc1ccc(-c2nc(-c3cc4cccc(OCc5cccc(F)c5)c4oc3=O)no2)cc1	GPR32 ag 82.2
CCCOc1ccc(/C=C/C(=O)Nc2sc3c(c2C(=O)OCC)CCC(C)C3)cc1OC (stereo unspecified)	none
O=C(CC(c1ccccc1)c1cc(Br)ccc1O)NCC1(c2ccccc2)CCCC1 (stereo unspecified)	GPR32 ag 108.1 (no result: GALC G270D up, HTT-AS act, HTT promoter inh, FH mod)
COc1ccc(CNC(=O)c2cc3cc(OC)ccc3oc2=O)cc1	none
CCS(=O)(=O)N1CCc2cc(C(=O)N3CCN(c4cccc(C(F)(F)F)c4)CC3)ccc21	GPR32 ag 64.7, HTT promoter inh inconclusive
CC1OC2OC3C(OCC(O)C3O)OC(=O)C34CCC(C)(C)CC3C3=CCC5C6(C)CC(O)C(OC7OC(CO)C(O)C(O)C7OC7OCC(OC(=O)CC(C)(O)CC(=O)OC1C(OC1OCC(O)C(O)C1O)C2O)C(O)C7O)C(C)(CO)C6CCC5(C)C3(C)CC4O (stereo unspecified)	none (no result: GALC G270D up, HTT-AS act, GPR32 ag, HTT promoter inh, B2AR arrestin ag)
O=C(NCCc1ccc(Cl)cc1)c1cc2c(s1)-c1ccccc1OC2	GPR32 ag 62.4
Cc1ccc(NC(=O)CCc2c(C)nc3cc(-c4ccccc4)nn3c2C)cc1F	HTT promoter inh 2µM
COc1cc(OC)cc(-c2ccc3c(-c4ccc(F)cc4)[nH]nc3n2)c1	none (no result: GALC G270D up, HTT-AS act, GPR32 ag, HTT promoter inh, B2AR arrestin ag)
CCCc1nnc(NC(=O)c2cc(=O)c3ccccc3o2)s1	HTT-AS act 3.98µM
COCCOc1cnc2ccn([C@H](C)c3nnc4c(F)cc(-c5cnn(C)c5)cn34)c(=O)c2c1	none (no result: GALC G270D up, HTT-AS act, GPR32 ag, HTT promoter inh, B2AR arrestin ag)
CCN1C(=O)c2cccc3c(S(=O)(=O)Nc4ccc(O)c(C(=O)O)c4)ccc1c23	FH mod 32µM
Cc1c(Cl)cccc1-c1ccc(C(=O)Nc2ccc(F)cc2)o1	GPR32 ag 60.8
COc1ccccc1N=c1scc(-c2ccc(S(=O)(=O)N3CCCC3)cc2)n1C	HTT promoter inh 3.16µM
CCCCC1CCC(c2nc(-c3ccncc3)no2)CC1 (stereo unspecified)	none (no result: GALC G270D up, HTT-AS act, GPR32 ag, HTT promoter inh, B2AR arrestin ag)
Cc1ccc2c(CNCc3ccc(C)o3)c(C(=O)O)n(Cc3ccc(F)cc3)c2c1	GPR32 ag inconclusive, FH mod inconclusive
Cc1nc2c(-c3ccc(F)cc3)c(C)nn2c(C)c1CCC(=O)N1CCN(c2ccccc2)CC1	FH mod inconclusive
Cc1noc(C)c1S(=O)(=O)Nc1ccc(C(=O)Nc2ccc(C(C)C)cc2)cc1	GPR32 ag 91.0
CCc1ccccc1Nc1ncnc2c1cnn2-c1ccc(C)cc1C	GPR32 ag inconclusive
O=C(Nc1cccc(C(F)(F)F)c1)C1CCN(c2nnc(-n3cccc3)s2)CC1	GPR32 ag 94
CCn1c(N)c(C(=O)NC)c(=O)c2ccc(C#CC(C)(O)COC)nc21 (stereo unspecified)	none (no result: GALC G270D up, HTT-AS act, GPR32 ag, HTT promoter inh, B2AR arrestin ag)
O=C(Cn1c(=O)nc(-c2ccccc2)c2cc(Cl)ccc21)NCCCc1ccccc1	GPR32 ag 94
Cc1ccc(NS(=O)(=O)c2ccc3nc(-c4ccccc4)[nH]c3c2)c(Cl)c1	GPR32 ag 103.6, HTT promoter inh inconclusive
Cc1ccc(OCC(=O)Nc2nnc(SCc3cc(=O)c4ccccc4[nH]3)s2)cc1	GPR32 ag 120.2
COc1ccc(OC)c(C(=O)CC2(O)C(=O)N(Cc3ccccc3C)c3ccccc32)c1 (stereo unspecified)	HTT promoter inh inconclusive, FH mod inconclusive
Cc1cccc(NC(=O)Cn2c(=O)oc3cc(S(=O)(=O)NCc4ccccc4)ccc32)c1	GPR32 ag 65.1, HTT promoter inh inconclusive
O=C(NCCc1csc2nc(-c3ccccc3F)nn12)c1ccco1	HTT-AS act inconclusive
Cc1nc2cc(-c3ccccc3)nn2c(C)c1CCC(=O)N1CCN(c2ccc(F)cc2)CC1	HTT promoter inh 2µM
Cc1cc2[nH]c(=O)c(=O)[nH]c2cc1S(=O)(=O)N1CCN(c2cccc(C)c2C)CC1	none
COc1ccc(N2CCOCC2)c2sc(NC(=O)N3CCC(C)(O)CC3)nc12	none (no result: GALC G270D up, HTT-AS act, GPR32 ag, HTT promoter inh, B2AR arrestin ag)
COC(=O)C1=CO[C@@H](O[C@@H]2O[C@H](CO)[C@@H](O)[C@H](O)[C@H]2O)[C@@H]2C(CO)=CC[C@]12O	none (no result: GALC G270D up, HTT-AS act, GPR32 ag, HTT promoter inh, B2AR arrestin ag)
Cc1ccc(/C=C/C(=O)Nc2ccccc2C(N)=O)o1	HTT-AS act 4µM
Cc1ccc(CNC(=O)Cc2csc3ccccc23)cc1	HTT-AS act inconclusive, GPR32 ag 85
CC(C)c1ccc(NS(=O)(=O)c2ccc3nc(-c4ccccc4)[nH]c3c2)cc1	GPR32 ag 109.5, HTT promoter inh inconclusive
Cc1ncc(CCCN(C)C)cc1Nc1ncc2c(n1)-c1ccc(C(F)(F)F)cc1NC(=S)C2	none (no result: GALC G270D up, HTT-AS act, GPR32 ag, HTT promoter inh, B2AR arrestin ag)
C=Cc1ccc(Cn2c(C(=O)O)c(CNCc3cccs3)c3ccc(C)cc32)cc1	GPR32 ag 96, FH mod inconclusive
CC(CO[C@@H]1O[C@H](COC(=O)/C=C/c2ccc(O)c(O)c2)[C@@H](O)[C@H](O)[C@H]1O)C1(O)COC(=O)C1 (stereo partly specified)	none (no result: GALC G270D up, HTT-AS act, GPR32 ag, HTT promoter inh, B2AR arrestin ag)
Cc1ccc(C)c(NC(=O)c2ccc3c(c2)CCN3S(C)(=O)=O)c1	none
O=C(NCCc1csc2nc(-c3ccccc3F)nn12)c1ccccc1C(F)(F)F	none
N=c1n(CCN2CCCCC2)c2ccccc2n1CC(O)COc1ccc(Cl)cc1Cl (stereo unspecified)	GPR32 ag 69.6, HTT promoter inh inconclusive
Cc1noc(C)c1S(=O)(=O)N1CCC(C(=O)Nc2ccc(Br)cc2)CC1	none
Cc1cc2[nH]c(=O)c(=O)[nH]c2cc1S(=O)(=O)N1CCN(c2ccccc2F)CC1	GPR32 ag 70.1
Cn1ccnc1CCOC(c1cc2nccc(C(=O)O)c2[nH]1)c1ccccc1Cl (stereo unspecified)	none (no result: GALC G270D up, HTT-AS act, GPR32 ag, HTT promoter inh, B2AR arrestin ag)
CCc1ccccc1Nc1ncnc2c1cnn2-c1ccc(Cl)cc1	GPR32 ag 73.1
O=C(Nc1nc2ccc(F)cc2s1)c1nc(S(=O)(=O)Cc2ccccc2F)ncc1Cl	GPR32 ag 105.3, HTT promoter inh inconclusive

Screening data as filed in PubChem.
